Measurements reported in the supplement of paper PMC4166925.
± gives the standard deviation of the averaged measurements. Whole data set: some 33,000 sequences, median “E-score (dimensionless, -0.5 to 0.5)” near -0.049, cut for the highest 2% near 0.37. The full list was thinned out, with the highest values kept by preference.

Test system: T1, PmTbr T-box DNA-binding domain (GST fusion)
T1 sequence: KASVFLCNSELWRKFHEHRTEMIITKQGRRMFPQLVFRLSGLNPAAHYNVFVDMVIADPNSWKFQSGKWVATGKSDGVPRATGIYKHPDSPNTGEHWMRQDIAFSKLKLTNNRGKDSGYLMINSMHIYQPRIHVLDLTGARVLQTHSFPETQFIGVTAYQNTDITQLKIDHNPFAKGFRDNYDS
Assay: PBM E-score of 8-mer (E-score (dimensionless, -0.5 to 0.5)); Tbr is Tbrain of the sea star Patiria miniata (Pm) or the sea urchin Strongylocentrotus purpuratus (Sp); higher = stronger binding preference
Details: the construct has about 5 more residues each side
In short: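 GST-fused Tbr T-box DNA-binding domains (the whole T-box plus about five flanking residues) were expressed in BL21 E. coli at 20 °C and purified by glutathione affinity chromatography. Universal Agilent oligonucleotide arrays were made double-stranded by primer extension, incubated with 200 nM protein in PBS (pH 7.5), then scanned and quantified. Every ungapped 8-mer was scored from probe intensities. The Universal PBM Analysis Suite gave each word an enrichment E-score, averaged over duplicate arrays.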

Row | Sequence | PBM E-score of 8-mer
1 | GCTTGCGA | 0.105 ± 0.024
2 | GTTTCACA | 0.36 ± 0.027
3 | TGACCTCA | 0.0125 ± 0.0081
4 | ATCACAGG | 0.195 ± 0.099
5 | ATGTGTTC | 0.156 ± 0.025
6 | ATGAGGTG | 0.382 ± 0.018
7 | AATCTCAT | -0.0261 ± 0.042
8 | CAGGTGAC | 0.4485 ± 0.0027
9 | CCACCTTC | 0.31 ± 0.02
10 | TACCTGCA | -0.174 ± 0.0055
11 | TGATACAA | 0.126 ± 0.037
12 | GCAAACCC | -0.0342 ± 0.058
13 | GGAGGCTA | -0.209 ± 0.016
14 | AGAGGGTA | -0.108 ± 0.023
15 | TAAACCCA | -0.0858 ± 0.0046
16 | CCCAGATA | -0.233 ± 0.14
17 | AAGTGCCG | 0.289 ± 0.025
18 | ACAATGTC | -0.048 ± 0.0089
19 | AGGTTATG | 0.0583 ± 0.03
20 | CATCACAA | 0.179 ± 0.006
21 | GTAGTGCA | -0.21 ± 0.062
22 | CGTTCACA | 0.406 ± 0.012
23 | AACACCAC | 0.3719 ± 0.0024
24 | CTCTCACA | 0.3481 ± 0.0026
25 | TCAATGCA | -0.268 ± 0.037

Row | Sequence | PBM E-score of 8-mer
26 | CGGGTCAC | 0.113 ± 0.024
27 | TACCTTGA | 0.00793 ± 0.011
28 | AGTGGCAA | 0.304 ± 0.039
29 | GACACTTA | 0.3962 ± 0.0036
30 | CGGCAATA | -0.0175 ± 0.065
31 | AGTGTGCC | 0.125 ± 0.0018
32 | CTACTCGA | -0.0985 ± 0.018
33 | GTACTTAA | -0.16 ± 0.011
34 | ATTCGCGG | 0.244 ± 0.039
35 | CGTGCTAG | 0.287 ± 0.027
36 | CGTGTCGC | 0.295 ± 0.023
37 | ATTGCACG | 0.152 ± 0.033
38 | ACCACACC | 0.361 ± 0.023
39 | GAGCGAAC | 0.0537 ± 0.089
40 | CGTGTTAG | 0.354 ± 0.01
41 | AGTGTGTC | 0.248 ± 0.0093
42 | ATTAGCGG | 0.121 ± 0.025
43 | AAACCTAG | 0.113 ± 0.032
44 | CGGGGCAA | -0.147 ± 0.097
45 | ATGACACA | 0.314 ± 0.0075
46 | CCACATTA | 0.126 ± 0.0023
47 | CTCTCACC | 0.383 ± 0.0077
48 | CGTACCCC | -0.186 ± 0.063
49 | AGTAGAGA | -0.165 ± 0.0094
50 | AGGTGAGC | 0.303 ± 0.042

Row | Sequence | PBM E-score of 8-mer
51 | CACCTGTC | 0.4274 ± 0.0023
52 | AGTGACAA | 0.4196 ± 0.0018
53 | AGACCTTG | -0.174 ± 0.013
54 | AAACCTGA | 0.0859 ± 0.12
55 | ACGCTAAT | 0.114 ± 0.018
56 | CAACTGTG | 0.231 ± 0.015
57 | ATTGCGAA | 0.27169 ± 0.00012
58 | CTGCGAAC | 0.324 ± 0.013
59 | ACACTTCG | 0.427 ± 0.0093
60 | AAGCCAAT | -0.162 ± 0.051
61 | GCACCCTA | 0.133 ± 0.089
62 | ACTGCTGG | -0.191 ± 0.0095
63 | CTTGGCAC | 0.352 ± 0.016
64 | CCTTGAGC | -0.11 ± 0.019
65 | CGGCTGAG | -0.1 ± 0.073
66 | AGGCCCCC | -0.332 ± 0.014
67 | CGTGCAAA | 0.11 ± 0.0028
68 | GCAGGTCA | 0.103 ± 0.027
69 | CCCGCACC | 0.3 ± 0.031
70 | GACTGCGC | -0.107 ± 0.044
71 | GTAAGCAA | -0.113 ± 0.031
72 | CTCAAGAA | -0.0351 ± 0.062
73 | TCACCTGA | 0.353 ± 0.019
74 | TAATTCAA | -0.292 ± 0.037
75 | GAGCCATC | -0.0135 ± 0.0062

Row | Sequence | PBM E-score of 8-mer
76 | GTGCGACA | 0.412 ± 0.021
77 | AGTGTTGC | 0.3558 ± 0.0028
78 | TGCGAACA | 0.396 ± 0.0075
79 | ACAGGCTC | 0.0148 ± 0.018
80 | AACACCCT | 0.433 ± 0.017
81 | GGTGCCAA | 0.454 ± 0.006
82 | AGTTAGGG | -0.128 ± 0.021
83 | TGCGCGAA | 0.307 ± 0.017
84 | ACCTCAAC | -0.0545 ± 0.07
85 | TCGACACA | 0.319 ± 0.016
86 | ACACCCTG | 0.426 ± 0.026
87 | AACTTCGA | 0.0686 ± 0.023
88 | AACACGTA | 0.34 ± 0.024
89 | CTCACCAA | 0.211 ± 0.042
90 | AGCGTCCT | -0.167 ± 0.046
91 | AGGCGACC | -0.13 ± 0.17
92 | CCCAAGGG | -0.052 ± 0.028
93 | CTCCATCA | 0.123 ± 0.077
94 | GCTGTGAC | 0.208 ± 0.037
95 | GTGTCGCA | 0.415 ± 0.0083
96 | CTAATAGC | 0.0155 ± 0.017
97 | CACCAATA | 0.224 ± 0.056
98 | CTGTTATA | 0.184 ± 0.016
99 | ACCTGTGC | 0.0647 ± 0.0069
100 | AGTTGCGG | 0.0771 ± 0.12

Row | Sequence | PBM E-score of 8-mer
101 | GATTTTGC | 0.189 ± 0.061
102 | CCGACGCA | -0.0454 ± 0.012
103 | CTGACAAC | 0.257 ± 0.012
104 | GGCGTTAA | 0.377 ± 0.024
105 | CTTTCACA | 0.444 ± 0.0053
106 | CACTTGTA | 0.0949 ± 0.008
107 | AGGTGACC | 0.172 ± 0.052
108 | CGCTTGAA | -0.191 ± 0.056
109 | ACTGCGAA | 0.315 ± 0.012
110 | AGGCGTGC | 0.158 ± 0.011
111 | CCGTTAGA | 0.0408 ± 0.021
112 | GACGATCC | -0.0686 ± 0.12
113 | ACACATAT | 0.386 ± 0.0052
114 | AGACGCTG | -0.078 ± 0.052
115 | AAATTCAC | 0.263 ± 0.021
116 | AGTCGATA | 0.147 ± 0.016
117 | ATGTGAGA | 0.429 ± 0.0081
118 | GATCGCAA | 0.244 ± 0.013
119 | GGCGAATA | 0.0105 ± 0.026
120 | GGTCGAGA | -0.252 ± 0.058
121 | TTGAGAAA | 0.0227 ± 0.14
122 | GATAACAC | 0.4169 ± 0.0014
123 | CCGCTAAA | 0.275 ± 0.022
124 | AAACTTCT | -0.236 ± 0.043
125 | CGTATTCA | 0.165 ± 0.051

Row | Sequence | PBM E-score of 8-mer
126 | ACCTCACC | 0.261 ± 0.028
127 | CACCTGGA | 0.366 ± 0.025
128 | CGTACTTA | -0.115 ± 0.042
129 | ATGTGACA | 0.4393 ± 0.0026
130 | GGAGCTCA | -0.0734 ± 0.021
131 | CCCGACAA | 0.208 ± 0.044
132 | CACCTCGG | 0.426 ± 0.015
133 | TATGCGAA | 0.157 ± 0.0088
134 | AAGTGACT | 0.092 ± 0.006
135 | CAGAAGTA | -0.223 ± 0.0053
136 | GAGTGTGC | 0.2606 ± 0.00088
137 | ACACGTGA | 0.292 ± 0.017
138 | GCTAACAC | 0.43 ± 0.0048
139 | CGTTGGTA | -0.0221 ± 0.009
140 | AATTGGCA | 0.247 ± 0.036
141 | ACACCACG | 0.3698 ± 0.0022
142 | ATCCTGCC | -0.0684 ± 0.0044
143 | GATATCTA | -0.117 ± 0.025
144 | CGAGGTGA | 0.4396 ± 0.0012
145 | ACGCCTGG | 0.236 ± 0.015
146 | GAACACCC | 0.1762 ± 0.00083
147 | AACCTCAG | -0.26 ± 0.042
148 | CCGTCACC | 0.356 ± 0.03
149 | CGCGACAA | 0.336 ± 0.0038
150 | CCAGTGTC | 0.0539 ± 0.05

Row | Sequence | PBM E-score of 8-mer
151 | CCACCCCG | 0.235 ± 0.033
152 | CGGTGACG | 0.179 ± 0.047
153 | CTGACCAC | 0.0865 ± 0.013
154 | CAAGTGTA | 0.178 ± 0.035
155 | AGCACCCG | 0.252 ± 0.061
156 | GGTGGGCA | 0.0512 ± 0.038
157 | CTCACGCC | 0.3929 ± 0.00041
158 | GCACCTCC | 0.4324 ± 0.002
159 | CGTGCTCC | -0.172 ± 0.017
160 | CAAAGGTG | 0.436 ± 0.018
161 | CATACAGG | -0.17 ± 0.0088
162 | AAACCTCT | -0.362 ± 0.051
163 | ACTGCGAC | 0.0881 ± 0.0041
164 | ACAGGTTA | 0.252 ± 0.022
165 | GCGCAGAA | -0.0316 ± 0.067
166 | GAACTGAA | -0.228 ± 0.021
167 | GGTGATAC | 0.364 ± 0.025
168 | AGCACCGA | -0.00405 ± 0.11
169 | GCCTCACC | 0.0769 ± 0.049
170 | CTGTGTCA | 0.216 ± 0.027
171 | AATGTGTG | 0.408 ± 0.014
172 | AATGGCTG | -0.207 ± 0.038
